Source: PubChem BioAssay (NCATS)
Values joined by “and” are separate entries in the source; they are usually repeats but may differ in a detail not shown here. Equal entries are not always repeated. Inconclusive results are not listed. Active and inactive are the calls of the source. Unless noted, the call rests on the fitted dose curve; in most records, active means well fitted curve in the direction sought with a large enough effect; inconclusive means small, poorly fitted or top-dose-only effect, or another doubt; inactive means no such curve, though single readings can be large; an effect the other way counts as inactive or inconclusive.

Columns and labels:
CASKI = test: Primary qHTS to identify gynecologic anti-cancer compounds using libraries of approved drugs and bioactive compounds (AID 1345084); details: Gynecologic cancer cell panel viability, ATPlite luminescence, 48 h; series mostly up to 57.5 µM; further: on the % scale 0 is the no-effect control and ±100 the full control effect; nearly all actives have a fitted effect of over 55% in size
Outline: (§1)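 Measured: luminescence after ATPlite addition (15 min, RT). Exposure: 48 h, 37 C, 5% CO2.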

Es-2 = test: as above; details: Gynecologic cancer cell panel viability, ATPlite luminescence, 48 h; series mostly up to 57.5 µM
Outline: as §1

HeLa = test: as above; details: Gynecologic cancer cell panel viability, ATPlite luminescence, 48 h; series mostly up to 57.5 µM
Outline: as §1

Hek293T = test: as above; details: Gynecologic cancer cell panel viability, ATPlite luminescence, 48 h, control line for the selectivity index; series mostly up to 57.5 µM
Outline: as §1

JEG-3 = test: as above; details: Gynecologic cancer cell panel viability, ATPlite luminescence, 48 h; series mostly up to 57.5 µM
Outline: as §1

OV90 = test: as above; details: Gynecologic cancer cell panel viability, ATPlite luminescence, 48 h; series mostly up to 57.5 µM
Outline: as §1

PA-1 = test: as above; details: Gynecologic cancer cell panel viability, ATPlite luminescence, 48 h; series mostly up to 57.5 µM
Outline: as §1

SKOV3 = test: as above; details: Gynecologic cancer cell panel viability, ATPlite luminescence, 48 h; series mostly up to 57.5 µM
Outline: as §1

Tov-21-G = test: as above; details: Gynecologic cancer cell panel viability, ATPlite luminescence, 48 h; series mostly up to 57.5 µM
Outline: as §1

Tov112D = test: as above; details: Gynecologic cancer cell panel viability, ATPlite luminescence, 48 h; series mostly up to 57.5 µM
Outline: as §1

[1] = Drug repurposing screens with cells derived from glioblastoma tumor samples (AID 1345199); details: GBM patient neurospheres viability, ATP luminescence, 48 h; further: on the % scale 0 is the no-effect control and ±100 the full control effect; nearly all actives have a fitted effect of over 40% in size
Outline: (§2)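 Primary testing used CD133+ neurospheres from four GBM patients, seven concentrations, 48 h exposure and ATP-based viability; confirmation added three slower-growing patient lines.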

astro = test: as above; details: viability, ATP luminescence, 48 h; series mostly up to 45.9 µM
Outline: as §2

[2] = molecular target: Nuclear receptor subfamily 1 group I member 2 (Rattus norvegicus) (UniProt Q9R1A7); test: qHTS assay for small molecule activators of the rat pregnane X receptor (rPXR) signaling pathway (AID 651751; call rule not given here; further: 0% is about no effect); details: rPXR reporter cells, luciferase (One-Glo), 24 h
[3] = qHTS assay for small molecule activators of the human pregnane X receptor (PXR) signaling pathway (AID 720659; call rule not given here; further: 0% is about no effect)
[4] = at 45.9 µM (top of the series), tumour line B
[5] = at 45.9 µM (top of the series), tumour line D
[6] = at 46 µM (top of the series), tumour line A
[7] = at 46.1 µM (top of the series), tumour line C
[8] = at 20 µM (top of the series), tumour line C
[9] = at 21.2 µM (top of the series), tumour line B
[10] = at 21.2 µM (top of the series), tumour line D
[11] = at 21.3 µM (top of the series), tumour line A

Sequence of Nuclear receptor subfamily 1 group I member 2 (Rattus norvegicus) (Q9R1A7 whole entry, looked up): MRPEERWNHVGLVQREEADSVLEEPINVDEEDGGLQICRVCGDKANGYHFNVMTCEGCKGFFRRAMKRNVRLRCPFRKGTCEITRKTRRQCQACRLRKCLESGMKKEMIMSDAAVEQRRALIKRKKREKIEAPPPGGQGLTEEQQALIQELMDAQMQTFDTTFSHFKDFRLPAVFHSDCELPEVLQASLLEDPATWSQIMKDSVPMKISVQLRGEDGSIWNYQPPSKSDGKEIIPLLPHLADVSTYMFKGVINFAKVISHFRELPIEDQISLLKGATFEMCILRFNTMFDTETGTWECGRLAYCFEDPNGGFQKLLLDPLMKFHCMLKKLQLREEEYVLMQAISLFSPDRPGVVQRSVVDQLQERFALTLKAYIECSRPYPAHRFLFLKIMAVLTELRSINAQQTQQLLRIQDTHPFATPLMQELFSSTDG

CS(=O)(=O)N(Cc1ccco1)CC(O)Cn1c2ccccc2c2ccccc21 (stereo not given)
inactive: Potency (CASKI) | Potency (Es-2) | Potency (HeLa) | Potency (Hek293T) | Potency (JEG-3) | Potency (OV90) | Potency (PA-1) | Potency (SKOV3) | Potency (Tov-21-G) | Potency (Tov112D)

COc1ccc(C2CC(c3ccccc3)=NN2c2ccc(S(N)(=O)=O)cc2)cc1 (stereo not given)
inactive: Potency (CASKI) | Potency (Es-2) | Potency (HeLa) | Potency (Hek293T) | Potency (JEG-3) | Potency (OV90) | Potency (PA-1) | Potency (SKOV3) | Potency (Tov-21-G) | Potency (Tov112D)

CC(C)(C)OC(=O)N[C@H]1CCCCCC=C[C@@H]2C[C@@]2(C(=O)NS(=O)(=O)C2CC2)NC(=O)[C@@H]2C[C@@H](OC(=O)N3Cc4cccc(F)c4C3)CN2C1=O
inactive: Potency (CASKI) | Potency (Es-2) | Potency (HeLa) | Potency (Hek293T) | Potency (JEG-3) | Potency (OV90) | Potency (PA-1) | Potency (SKOV3) | Potency (Tov-21-G) | Potency (Tov112D)

CN(C)c1cc(NC(=O)CNC(C)(C)C)c(O)c2c1C[C@@H]1C[C@H]3[C@H](N(C)C)C(=O)C(C(N)=O)=C(O)[C@@]3(O)C(=O)C1=C2O
inactive: Potency (CASKI) | Potency (Es-2) | Potency (HeLa) | Potency (Hek293T) | Potency (JEG-3) | Potency (OV90) | Potency (PA-1) | Potency (SKOV3) | Potency (Tov-21-G) | Potency (Tov112D) | activity, negative = cell killing [1, 4] 8.46% | activity, negative = cell killing [1, 5] 6.87% | activity, negative = cell killing [1, 6] -27.8% | activity, negative = cell killing [1, 7] 0.651% | Potency (astro)

CCN(CC)CCOC(=O)c1ccc(N)cc1
inactive: Potency (CASKI) | Potency (Es-2) | Potency (HeLa) | Potency (Hek293T) | Potency (JEG-3) | Potency (OV90) | Potency (PA-1) | Potency (SKOV3) | Potency (Tov-21-G) | Potency (Tov112D) | activity, negative = cell killing [1, 8] 5.7% | activity, negative = cell killing [1, 9] -3.94% | activity, negative = cell killing [1, 10] 2% | activity, negative = cell killing [1, 11] -17.4% | Potency (astro)

CCN1CCC[C@H]1CNC(=O)c1cc(S(N)(=O)=O)ccc1OC
inactive: Potency (CASKI) | Potency (Es-2) | Potency (HeLa) | Potency (Hek293T) | Potency (JEG-3) | Potency (OV90) | Potency (PA-1) | Potency (SKOV3) | Potency (Tov-21-G) | Potency (Tov112D) | activity, negative = cell killing [1, 4] 0.712% | activity, negative = cell killing [1, 5] -10.3% | activity, negative = cell killing [1, 6] -29.7% | activity, negative = cell killing [1, 7] 1.29% | Potency (astro)

O=C(O)Cc1cccc2ccccc12
inactive: Potency (CASKI) | Potency (Es-2) | Potency (HeLa) | Potency (Hek293T) | Potency (JEG-3) | Potency (OV90) | Potency (PA-1) | Potency (SKOV3) | Potency (Tov-21-G) | Potency (Tov112D) | activity, negative = cell killing [1, 4] -11.6% | activity, negative = cell killing [1, 5] 18.7% | activity, negative = cell killing [1, 6] -19.6% | activity, negative = cell killing [1, 7] -6.29% | activity, negative = cell killing ([1]; at 91.6 µM (top of the series), tumour line A) -29.8% | activity, negative = cell killing ([1]; at 91.6 µM (top of the series), tumour line B) 9.54% | activity, negative = cell killing ([1]; at 91.6 µM (top of the series), tumour line D) -15.1% | activity, negative = cell killing ([1]; at 99.2 µM (top of the series), tumour line C) 10.5% | Potency (astro) | max response [2] -1.12% and -1.15% | outcome [3]

CCN(CC)C(=O)c1ccc(O)c(OC)c1
inactive: Potency (CASKI) | Potency (Es-2) | Potency (HeLa) | Potency (Hek293T) | Potency (JEG-3) | Potency (OV90) | Potency (PA-1) | Potency (SKOV3) | Potency (Tov-21-G) | Potency (Tov112D) | activity, negative = cell killing [1, 8] -17.1% | activity, negative = cell killing [1, 9] -3.79% | activity, negative = cell killing [1, 10] 8.85% | activity, negative = cell killing [1, 11] -7.96% | activity, negative = cell killing [1, 4] -9.11% | activity, negative = cell killing [1, 5] 5.23% | activity, negative = cell killing [1, 6] -18.7% | activity, negative = cell killing [1, 7] -18.9% | Potency (astro)

NC(N)=Nc1nc(CSCC/C(N)=N/S(N)(=O)=O)cs1
inactive: Potency (CASKI) | Potency (Es-2) | Potency (HeLa) | Potency (Hek293T) | Potency (JEG-3) | Potency (OV90) | Potency (PA-1) | Potency (SKOV3) | Potency (Tov-21-G) | Potency (Tov112D) | activity, negative = cell killing [1, 4] -1.53% | activity, negative = cell killing [1, 5] -7.06% | activity, negative = cell killing [1, 6] -13.8% | activity, negative = cell killing [1, 7] -8.17% | Potency (astro)

Cc1c(NC(=O)c2ccc(C(C)(C)C)cc2)cccc1-c1cn(C)c(=O)c(Nc2ccc(C(=O)N3CCOCC3)cc2)n1
inactive: Potency (CASKI) | Potency (Es-2) | Potency (HeLa) | Potency (Hek293T) | Potency (JEG-3) | Potency (OV90) | Potency (PA-1) | Potency (SKOV3) | Potency (Tov-21-G) | Potency (Tov112D)

CCOC(=O)C1=C(N)Oc2ccc(Br)cc2C1C(C#N)C(=O)OCC (stereo not given)
inactive: Potency (CASKI) | Potency (Es-2) | Potency (HeLa) | Potency (Hek293T) | Potency (JEG-3) | Potency (OV90) | Potency (PA-1) | Potency (SKOV3) | Potency (Tov-21-G) | Potency (Tov112D)

OC[C@@H](O)[C@H](O)[C@H](O)[C@@H](O)CO
inactive: Potency (CASKI) | Potency (Es-2) | Potency (HeLa) | Potency (Hek293T) | Potency (JEG-3) | Potency (OV90) | Potency (PA-1) | Potency (SKOV3) | Potency (Tov-21-G) | Potency (Tov112D) | activity, negative = cell killing [1, 4] 0.357% and -12% | activity, negative = cell killing [1, 5] -2.85% and -9.13% | activity, negative = cell killing [1, 6] -13.7% and -24.1% | activity, negative = cell killing [1, 7] -4.39% and -14.9% | Potency (astro)

CNC(=O)c1ccc2cc(C3(O)CCn4cncc43)ccc2c1 (stereo not given)
inactive: Potency (CASKI) | Potency (Es-2) | Potency (HeLa) | Potency (Hek293T) | Potency (JEG-3) | Potency (OV90) | Potency (PA-1) | Potency (SKOV3) | Potency (Tov-21-G) | Potency (Tov112D)

COc1ccccc1N1CCN(CCCNc2cc(=O)n(C)c(=O)n2C)CC1
inactive: Potency (CASKI) | Potency (Es-2) | Potency (HeLa) | Potency (Hek293T) | Potency (JEG-3) | Potency (OV90) | Potency (PA-1) | Potency (SKOV3) | Potency (Tov-21-G) | Potency (Tov112D) | activity, negative = cell killing [1, 4] -12.1% and -4.13% | activity, negative = cell killing [1, 5] 1.29% and -19.7% | activity, negative = cell killing [1, 6] -30.8% | activity, negative = cell killing [1, 7] -17.7% and -6.4% | Potency (astro)

CO[C@H]1C=CO[C@@]2(C)Oc3c(C)c(O)c4c(O)c(c5c(c4c3C2=O)NC2(CCN(CC(C)C)CC2)N=5)=NC(=O)C(C)=CC=C[C@H](C)[C@H](O)[C@@H](C)[C@@H](O)[C@@H](C)[C@H](OC(C)=O)[C@H]1C
inactive: Potency (CASKI) | Potency (Es-2) | Potency (HeLa) | Potency (Hek293T) | Potency (JEG-3) | Potency (OV90) | Potency (PA-1) | Potency (SKOV3) | Potency (Tov-21-G) | Potency (Tov112D)
